Measured values from the supplement of paper PMC11732987, “Enantioselective OTUD7B fragment discovery through chemoproteomics screening and high-throughput optimisation” (Communications Chemistry, 2025).

Legend:
Assay in all cases: log2 ratio of Biotin-Ahx-Ub-VS probe labelling (fragment/DMSO); higher = less target engagement (more negative = stronger competition), active = hit call of the paper (q ≤ 0.05, log2 ratio ≤ -1)
Conditions in all cases: compound concentration: 200 uM; treatment time: 3 h
USP19 = target: T1, USP19 (UniProt O94966)
T1 sequence (whole entry): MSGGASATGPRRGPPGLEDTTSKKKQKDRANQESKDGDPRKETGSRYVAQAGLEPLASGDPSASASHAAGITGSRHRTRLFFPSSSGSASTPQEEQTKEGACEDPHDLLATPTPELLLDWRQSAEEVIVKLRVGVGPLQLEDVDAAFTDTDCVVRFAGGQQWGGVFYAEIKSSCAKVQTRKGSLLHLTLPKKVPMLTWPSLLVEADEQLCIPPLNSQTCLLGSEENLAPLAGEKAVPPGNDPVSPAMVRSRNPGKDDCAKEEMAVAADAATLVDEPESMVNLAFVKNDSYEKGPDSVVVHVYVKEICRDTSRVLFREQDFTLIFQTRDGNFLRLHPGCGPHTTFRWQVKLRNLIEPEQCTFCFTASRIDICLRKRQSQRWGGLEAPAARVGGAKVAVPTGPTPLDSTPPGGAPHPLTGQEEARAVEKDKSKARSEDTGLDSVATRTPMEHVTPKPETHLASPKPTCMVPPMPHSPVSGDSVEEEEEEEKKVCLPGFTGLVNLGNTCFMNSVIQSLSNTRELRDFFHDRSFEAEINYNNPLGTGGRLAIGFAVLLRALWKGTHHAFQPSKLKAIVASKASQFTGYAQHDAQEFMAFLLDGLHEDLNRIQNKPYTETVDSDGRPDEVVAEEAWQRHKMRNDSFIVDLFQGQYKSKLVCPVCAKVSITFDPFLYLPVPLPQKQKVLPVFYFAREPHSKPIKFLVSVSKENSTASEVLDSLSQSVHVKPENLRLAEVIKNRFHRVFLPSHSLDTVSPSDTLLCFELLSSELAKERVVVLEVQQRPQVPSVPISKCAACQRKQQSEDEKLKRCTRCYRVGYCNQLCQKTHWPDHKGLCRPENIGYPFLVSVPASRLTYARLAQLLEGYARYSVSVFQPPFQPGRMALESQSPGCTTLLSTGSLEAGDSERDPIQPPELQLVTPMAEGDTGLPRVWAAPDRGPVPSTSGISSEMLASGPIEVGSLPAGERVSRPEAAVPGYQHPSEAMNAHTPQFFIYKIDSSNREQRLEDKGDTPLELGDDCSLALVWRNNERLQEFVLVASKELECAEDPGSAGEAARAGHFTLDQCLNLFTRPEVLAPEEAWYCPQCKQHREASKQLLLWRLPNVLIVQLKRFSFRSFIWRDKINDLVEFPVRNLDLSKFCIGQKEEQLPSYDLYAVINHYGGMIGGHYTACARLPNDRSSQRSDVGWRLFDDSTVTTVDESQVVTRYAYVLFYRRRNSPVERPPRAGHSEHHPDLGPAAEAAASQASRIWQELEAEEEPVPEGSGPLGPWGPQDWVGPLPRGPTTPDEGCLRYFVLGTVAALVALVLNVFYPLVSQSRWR
Outline: (§1)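 HEK293T lysate, 495 µg per sample in Tris/CHAPS/IGEPAL buffer with protease inhibitors, was treated in triplicate with fragment at 200 µM or vehicle for 3 h and then with Biotin-Ahx-Ub-VS at 0.5 µM final for 1 h. Labelled DUBs were NeutrAvidin-enriched, digested with LysC and trypsin, and run by diaPASEF LC-MS/MS. Spectronaut label-free quantities were global-median-normalised, and values are average log2 fragment/vehicle ratios by unpaired t-test on proteins with ≥2 unique peptides.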

USP22 = target: T2, USP22 (UniProt Q9UPT9)
T2 sequence (whole entry): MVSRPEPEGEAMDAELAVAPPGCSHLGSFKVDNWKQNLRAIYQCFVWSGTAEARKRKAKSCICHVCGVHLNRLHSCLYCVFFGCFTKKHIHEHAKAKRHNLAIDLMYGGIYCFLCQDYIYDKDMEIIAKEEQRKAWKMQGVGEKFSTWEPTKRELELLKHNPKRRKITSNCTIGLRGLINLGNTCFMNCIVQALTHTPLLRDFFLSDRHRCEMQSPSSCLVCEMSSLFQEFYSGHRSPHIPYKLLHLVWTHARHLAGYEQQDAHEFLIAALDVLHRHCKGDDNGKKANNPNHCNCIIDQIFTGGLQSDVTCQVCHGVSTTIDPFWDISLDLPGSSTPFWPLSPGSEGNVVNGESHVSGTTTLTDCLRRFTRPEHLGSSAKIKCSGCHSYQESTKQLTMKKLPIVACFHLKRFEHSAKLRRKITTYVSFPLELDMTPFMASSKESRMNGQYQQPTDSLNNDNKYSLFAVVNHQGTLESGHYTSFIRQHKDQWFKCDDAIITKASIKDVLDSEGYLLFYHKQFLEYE
Outline: as §1

USP24 = USP24 (UniProt Q9UPU5)
Outline: as §1

USP25 = target: T3, USP25 (UniProt Q9UHP3)
T3 sequence (whole entry): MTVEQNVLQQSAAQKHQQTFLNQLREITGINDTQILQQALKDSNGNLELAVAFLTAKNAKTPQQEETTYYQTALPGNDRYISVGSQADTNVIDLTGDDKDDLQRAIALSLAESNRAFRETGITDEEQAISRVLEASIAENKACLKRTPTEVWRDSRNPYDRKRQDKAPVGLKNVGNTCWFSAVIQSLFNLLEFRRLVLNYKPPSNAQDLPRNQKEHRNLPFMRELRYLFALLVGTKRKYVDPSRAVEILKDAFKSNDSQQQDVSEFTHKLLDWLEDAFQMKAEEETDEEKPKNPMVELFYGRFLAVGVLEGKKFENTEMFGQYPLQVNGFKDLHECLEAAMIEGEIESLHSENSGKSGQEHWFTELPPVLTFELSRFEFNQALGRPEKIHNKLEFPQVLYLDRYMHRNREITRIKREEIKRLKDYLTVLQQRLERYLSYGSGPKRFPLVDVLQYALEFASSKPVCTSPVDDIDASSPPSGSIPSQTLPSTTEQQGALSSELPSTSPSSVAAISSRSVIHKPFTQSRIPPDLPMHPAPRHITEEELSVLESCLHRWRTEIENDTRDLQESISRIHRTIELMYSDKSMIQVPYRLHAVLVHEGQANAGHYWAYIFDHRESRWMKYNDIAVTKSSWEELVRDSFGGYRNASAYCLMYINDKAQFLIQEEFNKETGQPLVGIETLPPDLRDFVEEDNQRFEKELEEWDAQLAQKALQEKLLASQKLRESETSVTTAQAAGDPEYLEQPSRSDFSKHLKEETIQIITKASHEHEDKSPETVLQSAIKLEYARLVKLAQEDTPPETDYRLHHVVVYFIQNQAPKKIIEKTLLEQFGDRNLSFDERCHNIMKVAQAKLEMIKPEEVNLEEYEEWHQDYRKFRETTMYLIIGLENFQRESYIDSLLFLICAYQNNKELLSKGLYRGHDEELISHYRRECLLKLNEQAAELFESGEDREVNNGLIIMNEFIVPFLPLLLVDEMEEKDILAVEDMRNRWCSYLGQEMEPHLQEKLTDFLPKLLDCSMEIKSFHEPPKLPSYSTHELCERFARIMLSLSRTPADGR
Outline: as §1

USP28 = target: T4, USP28 (UniProt Q96RU2)
T4 sequence (whole entry): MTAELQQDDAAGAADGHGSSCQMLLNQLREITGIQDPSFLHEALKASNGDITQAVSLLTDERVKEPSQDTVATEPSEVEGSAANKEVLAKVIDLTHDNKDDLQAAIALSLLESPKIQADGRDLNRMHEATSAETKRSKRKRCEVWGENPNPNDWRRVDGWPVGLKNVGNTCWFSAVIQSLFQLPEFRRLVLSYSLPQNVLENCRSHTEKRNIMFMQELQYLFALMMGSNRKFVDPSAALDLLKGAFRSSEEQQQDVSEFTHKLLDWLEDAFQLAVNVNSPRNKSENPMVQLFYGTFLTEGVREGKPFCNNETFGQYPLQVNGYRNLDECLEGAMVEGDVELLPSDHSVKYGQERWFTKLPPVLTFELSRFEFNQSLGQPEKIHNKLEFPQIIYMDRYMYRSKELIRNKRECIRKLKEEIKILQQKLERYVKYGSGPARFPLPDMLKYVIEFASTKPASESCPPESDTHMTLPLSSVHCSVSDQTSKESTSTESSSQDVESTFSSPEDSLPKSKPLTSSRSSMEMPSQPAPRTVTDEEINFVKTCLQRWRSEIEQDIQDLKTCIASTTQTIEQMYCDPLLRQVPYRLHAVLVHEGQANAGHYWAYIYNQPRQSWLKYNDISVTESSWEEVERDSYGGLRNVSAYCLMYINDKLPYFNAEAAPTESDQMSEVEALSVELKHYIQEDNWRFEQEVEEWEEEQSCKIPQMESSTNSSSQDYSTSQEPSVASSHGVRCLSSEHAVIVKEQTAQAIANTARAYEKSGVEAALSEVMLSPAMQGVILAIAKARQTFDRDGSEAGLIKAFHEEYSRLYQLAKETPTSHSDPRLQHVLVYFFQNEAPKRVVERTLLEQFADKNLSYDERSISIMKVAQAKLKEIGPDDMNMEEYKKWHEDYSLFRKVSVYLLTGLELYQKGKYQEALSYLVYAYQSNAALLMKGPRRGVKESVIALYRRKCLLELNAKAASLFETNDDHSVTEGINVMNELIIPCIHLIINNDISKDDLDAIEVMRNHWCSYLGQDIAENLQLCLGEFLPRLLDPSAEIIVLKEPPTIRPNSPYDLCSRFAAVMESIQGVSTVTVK
Outline: as §1

Measured: log2 ratio of Biotin-Ahx-Ub-VS probe labelling

USP24, sequence (Q9UPU5 whole entry): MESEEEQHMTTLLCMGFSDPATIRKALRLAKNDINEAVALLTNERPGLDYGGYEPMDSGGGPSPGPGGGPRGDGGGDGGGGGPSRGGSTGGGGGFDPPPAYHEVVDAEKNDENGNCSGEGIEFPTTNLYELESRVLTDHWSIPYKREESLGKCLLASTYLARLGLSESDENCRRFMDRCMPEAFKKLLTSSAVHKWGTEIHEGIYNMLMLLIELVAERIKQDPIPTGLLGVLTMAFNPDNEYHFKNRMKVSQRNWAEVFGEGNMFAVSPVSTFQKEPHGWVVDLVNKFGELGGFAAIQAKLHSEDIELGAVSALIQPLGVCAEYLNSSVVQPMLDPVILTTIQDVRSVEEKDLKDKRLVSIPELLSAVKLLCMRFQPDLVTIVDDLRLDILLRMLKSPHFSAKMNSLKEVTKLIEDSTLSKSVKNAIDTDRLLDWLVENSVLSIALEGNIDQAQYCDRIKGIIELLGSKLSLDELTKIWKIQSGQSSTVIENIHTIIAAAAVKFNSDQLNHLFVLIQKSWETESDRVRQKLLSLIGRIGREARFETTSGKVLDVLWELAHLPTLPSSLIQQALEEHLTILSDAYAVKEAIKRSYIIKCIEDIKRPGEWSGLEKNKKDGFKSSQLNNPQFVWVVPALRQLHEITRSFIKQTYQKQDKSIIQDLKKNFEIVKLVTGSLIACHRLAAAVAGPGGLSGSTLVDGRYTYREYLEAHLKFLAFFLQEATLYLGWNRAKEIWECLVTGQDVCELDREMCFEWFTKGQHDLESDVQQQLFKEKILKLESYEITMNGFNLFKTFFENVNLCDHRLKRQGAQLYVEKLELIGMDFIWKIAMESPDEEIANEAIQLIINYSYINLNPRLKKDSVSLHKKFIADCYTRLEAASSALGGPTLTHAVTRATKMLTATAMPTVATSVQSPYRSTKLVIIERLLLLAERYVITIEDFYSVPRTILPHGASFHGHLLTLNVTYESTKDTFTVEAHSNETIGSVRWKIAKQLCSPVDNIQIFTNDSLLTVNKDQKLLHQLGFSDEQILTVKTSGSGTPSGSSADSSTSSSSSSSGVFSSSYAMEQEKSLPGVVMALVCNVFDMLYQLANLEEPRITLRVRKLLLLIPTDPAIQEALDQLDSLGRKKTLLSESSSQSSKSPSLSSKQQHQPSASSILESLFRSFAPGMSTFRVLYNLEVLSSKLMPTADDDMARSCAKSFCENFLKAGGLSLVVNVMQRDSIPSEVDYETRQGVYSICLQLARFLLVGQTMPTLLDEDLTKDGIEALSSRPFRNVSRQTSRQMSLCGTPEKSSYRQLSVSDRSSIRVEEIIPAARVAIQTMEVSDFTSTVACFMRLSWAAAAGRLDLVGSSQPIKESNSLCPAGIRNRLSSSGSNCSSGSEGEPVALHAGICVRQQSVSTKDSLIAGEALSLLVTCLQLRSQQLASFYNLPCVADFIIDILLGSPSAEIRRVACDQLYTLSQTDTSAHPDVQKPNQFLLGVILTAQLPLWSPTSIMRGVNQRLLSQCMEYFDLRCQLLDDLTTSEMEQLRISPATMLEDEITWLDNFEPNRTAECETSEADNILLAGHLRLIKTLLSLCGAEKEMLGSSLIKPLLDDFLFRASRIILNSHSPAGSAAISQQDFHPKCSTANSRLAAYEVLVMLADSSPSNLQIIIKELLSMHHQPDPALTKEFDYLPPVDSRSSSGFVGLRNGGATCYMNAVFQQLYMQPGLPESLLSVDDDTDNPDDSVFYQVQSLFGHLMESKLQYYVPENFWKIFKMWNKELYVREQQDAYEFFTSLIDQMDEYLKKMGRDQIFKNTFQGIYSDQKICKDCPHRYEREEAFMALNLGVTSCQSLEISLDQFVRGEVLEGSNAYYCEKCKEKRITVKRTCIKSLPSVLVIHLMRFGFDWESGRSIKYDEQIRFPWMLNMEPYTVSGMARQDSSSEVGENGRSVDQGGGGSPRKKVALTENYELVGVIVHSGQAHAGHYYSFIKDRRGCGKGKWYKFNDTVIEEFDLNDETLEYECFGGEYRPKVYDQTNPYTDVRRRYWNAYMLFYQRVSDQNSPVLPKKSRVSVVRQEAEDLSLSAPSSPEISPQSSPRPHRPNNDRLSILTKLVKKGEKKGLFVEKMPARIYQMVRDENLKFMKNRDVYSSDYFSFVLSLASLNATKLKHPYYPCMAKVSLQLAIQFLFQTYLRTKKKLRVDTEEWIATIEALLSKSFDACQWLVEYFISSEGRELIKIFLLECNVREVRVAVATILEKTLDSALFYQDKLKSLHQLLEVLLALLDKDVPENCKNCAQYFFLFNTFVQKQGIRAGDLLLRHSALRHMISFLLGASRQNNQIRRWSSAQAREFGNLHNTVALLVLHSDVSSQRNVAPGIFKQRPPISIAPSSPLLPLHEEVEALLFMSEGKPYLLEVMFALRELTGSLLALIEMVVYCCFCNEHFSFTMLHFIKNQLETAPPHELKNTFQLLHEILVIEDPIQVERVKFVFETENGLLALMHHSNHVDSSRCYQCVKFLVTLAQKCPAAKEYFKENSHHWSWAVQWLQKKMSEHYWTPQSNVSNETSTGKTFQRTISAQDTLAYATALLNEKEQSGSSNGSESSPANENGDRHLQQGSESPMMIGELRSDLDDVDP

O=C(CCl)N1CCCCC12CCOCC2
inactive: USP19 -0.481 | USP22 -0.332 | USP24 -0.606 | USP25 -0.341 | USP28 -0.65
